Several values for one entry are separate records, joined by “and”; a condition that tells them apart may be missing. Identical values can stand only once. Inconclusive results are not listed. More than one record can exist for a structure, and the calls need not agree. Activity calls are given as the source filed them. Unless noted, the call rests on the fitted dose curve; in most records, active means well fitted curve in the direction sought with a large enough effect; inconclusive means small, poorly fitted or top-dose-only effect, or another doubt; inactive means no such curve, though single readings can be large; an effect the other way counts as inactive or inconclusive.
Experiments:
[1] = Confirmation and Secondary Assay for Modulators of Hemoglobin Beta Chain Splicing at IVS2 654 locus (AID 910);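 further: HeLa cells stably carrying EGFP split by mutant beta-globin IVS2-654 intron; per-well total GFP intensity by laser scanning cytometry after 2-day treatment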
Procedure, shortened: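 Readout: per-well total peak green fluorescence (488 nm ex, 500–520 nm em) from objects 5–250 µm, reflecting correct splicing of an EGFP-654 reporter. Compounds were applied for 2 days at 37 °C to overnight-plated HeLa EGFP-654 cells; controls were DMSO and 500 nM IVS2-654 PNA.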

[2] = Confirmation and Secondary Assay for Modulators of Hemoglobin Beta Chain Splicing at IVS2 705 locus (AID 930);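 further: HeLa cells stably expressing the EGFP-705 splicing reporter; GFP fluorescence per well restored by corrected splicing of the IVS2-705 intron in EGFP; series mostly up to about 46 µM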
Procedure, shortened: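 HeLa IVS2-705 EGFP reporter cells, 500/well, compound 2 d at 37C; correct splicing yields fluorescent EGFP. Control: 500 nM antisense PNA. Read-out: total peak GFP intensity.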

[3] = molecular target: N-terminal Xaa-Pro-Lys N-methyltransferase 1 (Homo sapiens) (UniProt Q9BV86); assay: Confirmatory qHTS for Inhibitors of N-terminal methyltransferase 1 (NTMT1): MTaseGlo Assay (AID 1645874); settings: NTMT1 enzyme, MTase-Glo SAH luminescence; further: potency means the concentration at half of the fitted maximal effect; nearly all actives have a fitted effect of over 65% in size
N-terminal Xaa-Pro-Lys N-methyltransferase 1 (Homo sapiens), sequence (Q9BV86 whole entry, looked up): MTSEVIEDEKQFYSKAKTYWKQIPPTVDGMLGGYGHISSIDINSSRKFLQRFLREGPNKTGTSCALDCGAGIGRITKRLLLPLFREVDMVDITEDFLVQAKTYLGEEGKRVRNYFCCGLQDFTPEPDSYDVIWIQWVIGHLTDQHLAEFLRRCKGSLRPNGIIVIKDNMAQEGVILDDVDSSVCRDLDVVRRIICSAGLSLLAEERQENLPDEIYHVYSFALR
Procedure, shortened: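 Compounds are incubated with 125 nM NTMT1 and 100 uM SAM for 15 min before the SPKRIA peptide (1 uM) starts a 30 min room-temperature methylation. SAH is measured by coupled luciferase luminescence and curves fitted to a Hill equation.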

[4] = molecular target: Cytochrome P450 1A2 (Homo sapiens) (UniProt P05177); assay: p450-cyp1a2 (AID 410; calls by dose curve; further: potency means the concentration at half of the fitted maximal effect)
Cytochrome P450 1A2 (Homo sapiens), sequence (P05177 whole entry, looked up): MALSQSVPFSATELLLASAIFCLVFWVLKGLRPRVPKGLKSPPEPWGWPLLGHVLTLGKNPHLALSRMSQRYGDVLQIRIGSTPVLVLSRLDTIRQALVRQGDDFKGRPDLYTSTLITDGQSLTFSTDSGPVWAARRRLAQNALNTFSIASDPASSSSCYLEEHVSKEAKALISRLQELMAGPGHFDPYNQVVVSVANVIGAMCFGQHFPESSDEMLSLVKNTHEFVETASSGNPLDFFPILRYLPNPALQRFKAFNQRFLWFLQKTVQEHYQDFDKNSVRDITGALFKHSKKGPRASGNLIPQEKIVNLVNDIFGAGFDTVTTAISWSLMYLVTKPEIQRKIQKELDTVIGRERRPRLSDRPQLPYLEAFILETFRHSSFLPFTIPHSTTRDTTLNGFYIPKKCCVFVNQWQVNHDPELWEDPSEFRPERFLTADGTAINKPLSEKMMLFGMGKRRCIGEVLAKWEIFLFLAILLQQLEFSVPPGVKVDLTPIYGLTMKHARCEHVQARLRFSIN
Procedure, shortened: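 Human CYP1A2 (20nM) demethylated Luciferin-ME at its Km (100uM) in 100mM KPO4. After 10 min compound preincubation, NADPH regeneration ran the reaction 60 min at room temperature. Luciferin was read by luminescence, normalized to 57 uM furafylline.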

[5] = molecular target: Glucocorticoid receptor (Homo sapiens) (UniProt P04150); assay: GR-EFC Redistribution (AID 451; calls by dose curve; further: potency means the concentration at half of the fitted maximal effect); settings: CHO-K1 GR-EFC translocation, beta-gal luminescence, 2 h
Glucocorticoid receptor (Homo sapiens), sequence (P04150 whole entry, looked up, the tested form may be a part): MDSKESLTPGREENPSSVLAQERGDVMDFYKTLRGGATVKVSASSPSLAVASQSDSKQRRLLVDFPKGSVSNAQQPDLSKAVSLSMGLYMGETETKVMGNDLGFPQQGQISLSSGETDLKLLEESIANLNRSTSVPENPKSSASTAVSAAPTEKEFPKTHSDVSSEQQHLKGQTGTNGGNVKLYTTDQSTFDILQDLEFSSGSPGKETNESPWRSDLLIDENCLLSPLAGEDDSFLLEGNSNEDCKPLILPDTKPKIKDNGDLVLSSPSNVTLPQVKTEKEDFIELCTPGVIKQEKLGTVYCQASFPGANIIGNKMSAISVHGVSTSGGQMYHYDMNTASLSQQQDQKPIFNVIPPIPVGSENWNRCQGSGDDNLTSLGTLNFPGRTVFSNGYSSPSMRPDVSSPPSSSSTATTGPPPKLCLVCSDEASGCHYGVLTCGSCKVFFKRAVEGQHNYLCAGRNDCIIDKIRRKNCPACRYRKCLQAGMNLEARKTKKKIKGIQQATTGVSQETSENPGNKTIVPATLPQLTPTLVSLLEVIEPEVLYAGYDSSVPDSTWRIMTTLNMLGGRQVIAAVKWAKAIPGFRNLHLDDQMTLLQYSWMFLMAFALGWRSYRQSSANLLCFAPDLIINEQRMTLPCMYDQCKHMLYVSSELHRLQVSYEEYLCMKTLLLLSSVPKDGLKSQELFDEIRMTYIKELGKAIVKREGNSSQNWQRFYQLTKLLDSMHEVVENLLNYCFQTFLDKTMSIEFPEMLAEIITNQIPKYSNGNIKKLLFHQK
Procedure, shortened: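 Translocation of GR-ED fusion to nuclear EA restores b-gal, read by luminescence after 1 h room-temperature detection. Engineered CHO-K1 biosensor cells, 1,000/well, exposed 2 h at 37 C to titrations up to 46 uM final.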

[6] = molecular target: Mitogen-activated protein kinase 10 (Mus musculus) (UniProt Q61831); assay: JNK3 AlphaScreen Assay (AID 530; active means well fitted curve in either direction with a large enough effect, not every such curve was filed as active;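 further: kinase came from lysate of stimulated human HepG2 cells; signal reports phosphorylation of biotinylated GST-cJun 1-79 at Ser73 with 10 µM ATP; series mostly up to about 57 µM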)
Procedure, shortened: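 Room-temperature AlphaScreen kinase assay; pre-activated HepG2 lysate as JNK3 source, biotin-GST-cJun(1-79) substrate, 10 uM ATP, compound 15 min preincubation.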

[7] = molecular target: 3',5'-cyclic-AMP phosphodiesterase 4B (Homo sapiens) (UniProt Q07343); assay: qHTS Assay for Inhibitors of PDE-IV (AID 607; active means well fitted activation curve with a large enough effect in the main read-out, with a control signal flat, not every such curve was filed as active)
3',5'-cyclic-AMP phosphodiesterase 4B (Homo sapiens), sequence (Q07343 whole entry, looked up): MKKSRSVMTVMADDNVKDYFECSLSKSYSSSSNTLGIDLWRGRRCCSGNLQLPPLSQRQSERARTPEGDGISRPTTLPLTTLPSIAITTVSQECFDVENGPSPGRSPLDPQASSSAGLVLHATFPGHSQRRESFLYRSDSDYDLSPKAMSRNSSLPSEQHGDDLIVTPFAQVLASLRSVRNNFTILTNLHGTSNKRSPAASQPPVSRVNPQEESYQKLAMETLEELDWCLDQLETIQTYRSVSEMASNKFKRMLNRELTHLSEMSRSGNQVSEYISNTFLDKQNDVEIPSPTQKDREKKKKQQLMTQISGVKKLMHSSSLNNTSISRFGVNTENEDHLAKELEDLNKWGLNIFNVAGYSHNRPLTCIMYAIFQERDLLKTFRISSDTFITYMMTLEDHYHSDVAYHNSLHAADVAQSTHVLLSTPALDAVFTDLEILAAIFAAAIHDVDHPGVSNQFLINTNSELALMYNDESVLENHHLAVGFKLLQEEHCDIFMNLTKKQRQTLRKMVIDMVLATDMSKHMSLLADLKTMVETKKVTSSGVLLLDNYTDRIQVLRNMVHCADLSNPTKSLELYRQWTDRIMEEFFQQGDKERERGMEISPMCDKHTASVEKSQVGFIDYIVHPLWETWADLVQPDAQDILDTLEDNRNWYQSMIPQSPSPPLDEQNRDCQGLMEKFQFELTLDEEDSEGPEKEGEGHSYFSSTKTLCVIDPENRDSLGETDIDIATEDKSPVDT
Procedure, shortened: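 Live HEK293 cells with a modified cyclic nucleotide-gated (CNG) channel report intracellular cAMP via membrane-potential dye fluorescence (ex 535/em 590 nm). Endogenous PDE-IV was targeted. Compounds were tested at up to 22.9 uM final; RO 20-1724 100 uM served as control.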

[8] = molecular target: Guanine nucleotide-binding protein G(i) subunit alpha-1 (Homo sapiens) (UniProt P63096); assay: qHTS Assay for Inhibitors of RGS12 GoLoco Motif Activity (Green Fluorophore) (AID 879);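 further: negative values mean loss of peptide binding seen as reduced polarization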
Guanine nucleotide-binding protein G(i) subunit alpha-1 (Homo sapiens), sequence (P63096 whole entry, looked up): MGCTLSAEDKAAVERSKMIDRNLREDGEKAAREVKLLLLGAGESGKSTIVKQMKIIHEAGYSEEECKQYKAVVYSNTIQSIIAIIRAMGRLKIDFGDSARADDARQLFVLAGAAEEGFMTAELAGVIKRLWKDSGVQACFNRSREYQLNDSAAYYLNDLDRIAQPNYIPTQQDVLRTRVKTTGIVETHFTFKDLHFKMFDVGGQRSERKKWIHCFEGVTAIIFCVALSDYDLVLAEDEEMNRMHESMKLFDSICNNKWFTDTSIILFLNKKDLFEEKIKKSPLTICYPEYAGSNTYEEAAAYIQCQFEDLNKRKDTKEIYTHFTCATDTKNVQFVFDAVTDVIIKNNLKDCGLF
Procedure, shortened: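 Fluorescence polarization assay: 50 nM Gαi1 with 10 nM FITC-labeled RGS12 GoLoco peptide in 10 mM Tris pH 7.5, 150 mM NaCl, 0.1 mM GDP, 0.05% NP40, 10 min at room temperature with compound.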

[9] = molecular target: Cytochrome P450 3A4 (Homo sapiens) (UniProt P08684); assay: qHTS Assay for Inhibitors and Substrates of Cytochrome P450 3A4 (AID 884); further: series mostly up to about 57 µM; nearly all actives have a fitted effect of over 50% in size
Procedure, shortened: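 20 nM human CYP3A4 with 25 uM Luciferin-PPXE (at KM) in 200 mM KPO4, preincubated 10 min with compound; NADPH regeneration started a 60 min RT reaction. Luciferin detected by luminescence, normalized to 57 uM ketoconazole as full inhibition.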

[10] = molecular target: Cytochrome P450 2D6 (Homo sapiens) (UniProt P10635); assay: qHTS Assay for Inhibitors and Substrates of Cytochrome P450 2D6 (AID 891); further: potency means the concentration at half of the fitted maximal effect; nearly all actives have a fitted effect of over 60% in size
Cytochrome P450 2D6 (Homo sapiens), sequence (P10635 whole entry, looked up): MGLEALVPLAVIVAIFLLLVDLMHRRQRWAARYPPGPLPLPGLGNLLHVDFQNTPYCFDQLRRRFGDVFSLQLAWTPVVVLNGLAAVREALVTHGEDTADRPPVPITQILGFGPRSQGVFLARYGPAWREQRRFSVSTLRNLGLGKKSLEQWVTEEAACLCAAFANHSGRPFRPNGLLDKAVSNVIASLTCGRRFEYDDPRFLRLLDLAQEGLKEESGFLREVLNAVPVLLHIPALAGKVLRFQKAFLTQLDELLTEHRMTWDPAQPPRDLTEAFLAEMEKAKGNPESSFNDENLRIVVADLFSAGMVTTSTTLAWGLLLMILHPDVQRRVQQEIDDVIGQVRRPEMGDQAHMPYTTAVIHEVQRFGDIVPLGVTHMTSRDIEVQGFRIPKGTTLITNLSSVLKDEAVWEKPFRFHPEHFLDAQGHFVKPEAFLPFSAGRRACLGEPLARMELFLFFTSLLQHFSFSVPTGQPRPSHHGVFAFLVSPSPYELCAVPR
Procedure, shortened: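 Human CYP2D6 (5 nM) with 30 uM Luciferin-ME EGE (at Km) in 100 mM KPO4, compound preincubated 10 min, then NADPH regeneration system for 60 min at room temperature. Luciferin read by luminescence; normalized to 1.43 uM quinidine.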

[11] = qHTS Assay for Identification of Small Molecule Antagonists for NFkB Signaling Pathway (AID 895; active means well fitted inhibition curve with a large enough effect in the signal ratio, with a control signal flat, not every such curve was filed as active; the % refers to the signal ratio)
Procedure, shortened: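 Beta-lactamase reporter read-out (460 and 530 nm emission ratio, 405 nm excitation, 2 hrs substrate loading RT) after 5 hr stimulation with 10 pM TNF alpha in compound-treated NFkB-bla ME-180 cells in low-serum medium.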

[12] = qHTS Assay for Identification of Small Molecule Agonists for Thrombopoietin (TPO) Signaling Pathway (AID 917)
Procedure, shortened: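 Murine Ba/F3 cells stably expressing human TPO receptor and a Glycoprotein IIb promoter–luciferase reporter were IL-3-starved overnight, then treated with compounds plus TPO (26 pM final, its EC50) for 24 hrs at 37 C; luminescence was read.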

[13] = molecular target: Muscarinic acetylcholine receptor M1 (Rattus norvegicus) (UniProt P08482); assay: qHTS Assay for Antagonists of Acetylcholine Muscarinic M1 Receptor: Kinetic Measurement of Intracellular Calcium Response (AID 943); further: potency means the concentration at half of the fitted maximal effect; nearly all actives have a fitted effect of over 75% in size
Muscarinic acetylcholine receptor M1 (Rattus norvegicus), sequence (P08482 whole entry, looked up): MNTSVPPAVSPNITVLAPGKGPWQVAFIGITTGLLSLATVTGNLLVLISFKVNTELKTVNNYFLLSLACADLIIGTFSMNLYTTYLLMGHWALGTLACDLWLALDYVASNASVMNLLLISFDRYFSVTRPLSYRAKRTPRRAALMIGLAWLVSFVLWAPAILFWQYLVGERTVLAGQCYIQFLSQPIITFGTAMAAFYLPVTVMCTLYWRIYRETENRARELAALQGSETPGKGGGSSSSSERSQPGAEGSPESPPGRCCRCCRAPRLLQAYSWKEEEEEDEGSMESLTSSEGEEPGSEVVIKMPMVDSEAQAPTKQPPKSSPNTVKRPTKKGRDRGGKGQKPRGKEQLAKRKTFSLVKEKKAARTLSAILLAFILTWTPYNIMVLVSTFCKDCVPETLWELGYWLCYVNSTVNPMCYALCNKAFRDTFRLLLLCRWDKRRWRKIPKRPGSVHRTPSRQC
Procedure, shortened: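 CHO cells stably expressing rat M1 were loaded with no-wash Fluo-4 dye for 1 h at 37C, pre-incubated 10 min with compound, then challenged with EC80 carbachol (100 nM final); kinetic calcium read 4 min, peak/basal ratio.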

[14] = molecular target: Muscarinic acetylcholine receptor M1 (Rattus norvegicus) (UniProt P08482); assay: qHTS Assay for Antagonists of Acetylcholine Muscarinic M1 Receptor: Measurement of IP-One Response (AID 944); further: potency means the concentration at half of the fitted maximal effect; nearly all actives have a fitted effect of over 75% in size
Procedure, shortened: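 CHO cells expressing rat M1 receptor, recovered overnight, were pre-incubated 10 min with compound, then stimulated 30 min with carbachol at EC80 (200 nM) in LiCl-containing buffer, pH 7.4. IP1 accumulation was read by HTRF (620/665 nm).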

[15] = molecular target: Pyruvate kinase (Leishmania mexicana) (UniProt Q27686); assay: qHTS Validation Assay for Inhibitors of Leishmania Mexicana Pyruvate Kinase (AID 945)
Pyruvate kinase (Leishmania mexicana), sequence (Q27686 2-499 E452W): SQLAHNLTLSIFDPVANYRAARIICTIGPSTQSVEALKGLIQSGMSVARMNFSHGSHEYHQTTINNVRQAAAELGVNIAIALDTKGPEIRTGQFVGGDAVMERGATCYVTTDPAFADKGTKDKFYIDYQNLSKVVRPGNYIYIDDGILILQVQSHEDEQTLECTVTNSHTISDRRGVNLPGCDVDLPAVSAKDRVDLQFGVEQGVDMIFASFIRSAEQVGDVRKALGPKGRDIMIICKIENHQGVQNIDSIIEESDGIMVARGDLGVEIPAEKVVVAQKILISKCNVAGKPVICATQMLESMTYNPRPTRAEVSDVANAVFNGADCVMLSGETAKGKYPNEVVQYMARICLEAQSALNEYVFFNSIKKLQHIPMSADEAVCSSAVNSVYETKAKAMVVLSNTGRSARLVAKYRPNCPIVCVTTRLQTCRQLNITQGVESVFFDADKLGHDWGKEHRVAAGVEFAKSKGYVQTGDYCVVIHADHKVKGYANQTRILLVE
Procedure, shortened: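 Eight-point qHTS titrations; enzyme 0.2 nM LmPYK (E451W mutant); substrates 0.5 mM PEP, 0.1 mM ADP; 7 mM MgCl2; 1 h room temperature; PKLight luminescence normalized to neutral control.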

[16] = molecular target: Pyruvate kinase PKM (Homo sapiens) (UniProt P14618); assay: qHTS Assay for Activators of Human Muscle Pyruvate Kinase (AID 954; active means well fitted curve in the direction sought with a large enough effect, not every such curve was filed as active)
Pyruvate kinase PKM (Homo sapiens), sequence (P14618 whole entry, looked up): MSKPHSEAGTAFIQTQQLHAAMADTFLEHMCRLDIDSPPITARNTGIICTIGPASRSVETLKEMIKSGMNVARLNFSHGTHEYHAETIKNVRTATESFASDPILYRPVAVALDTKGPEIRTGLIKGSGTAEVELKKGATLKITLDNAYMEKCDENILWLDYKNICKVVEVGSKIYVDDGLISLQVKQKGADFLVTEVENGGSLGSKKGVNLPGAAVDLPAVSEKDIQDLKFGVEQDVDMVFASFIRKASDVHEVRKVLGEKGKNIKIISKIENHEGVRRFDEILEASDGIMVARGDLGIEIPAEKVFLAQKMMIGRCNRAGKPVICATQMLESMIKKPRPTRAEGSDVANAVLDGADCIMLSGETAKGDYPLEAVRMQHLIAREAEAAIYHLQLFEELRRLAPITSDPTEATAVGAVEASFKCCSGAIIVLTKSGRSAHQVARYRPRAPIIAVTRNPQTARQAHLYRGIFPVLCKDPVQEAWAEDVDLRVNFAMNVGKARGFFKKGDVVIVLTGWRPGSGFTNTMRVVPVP
Procedure, shortened: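 Enzyme was run at intermediate activity so both inhibitors and activators could be detected. ATP formed from ADP and PEP by 0.1 nM human PKM2 during a 1 h room-temperature incubation was quantified by coupled luciferase luminescence.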

[17] = molecular target: Furin (Homo sapiens) (UniProt P09958); assay: Furin counterscreen qHTS for Zika virus inhibitors (AID 1347149);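 further: purified recombinant full-length human furin enzyme at 5 nM; fluorescence gain from furin cutting a BOC-RVRR-AMC peptide substrate over 15 min; top concentration of the series differs between compounds; nearly all actives have a fitted effect of over 70% in size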
Procedure, shortened: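 Fluorogenic cleavage of BOC-RVRR-AMC (2 microM final, Km ~15 µM) was monitored (ex 340, em 450 nm) at 37C after 15 min RT preincubation of 5 nM furin with compounds in HEPES pH 7.0 buffer with CaCl2 and Triton X-100. Percent inhibition was fitted to a 4-parameter Hill curve.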

[18] = Vero cells viability qHTS for Zika virus inhibitors (AID 1347167)
Procedure, shortened: (§1)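 Compounds were tested in concentration series on cells grown in DMEM containing 4% FBS. After 24 to 48 hours, cellular ATP was measured by luminescence with CellTiter Glo.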

[19] = HepG2 cells viability qHTS for Zika virus inhibitors (AID 1347168)
Procedure, shortened: as §1

[20] = Tertiary RLuc qRT-PCR qHTS assay for Zika virus inhibitors (AID 1347169); further: nearly all actives have a fitted effect of over 55% in size; further: potency means the concentration at half of the fitted maximal effect
Procedure, shortened: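 Vero cells (1,000 per well) plated overnight at 37 degrees C, treated with compound in DMSO, then infected with recombinant ZIKV-RLuc (Cambodian) at MOI 1-2 for 48-72 hrs. Live-cell Renilla luciferase substrate added; luminescence read after 1-1.5 hrs.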

Measured: Potency

CC1CCCC(=O)CCC/C=C/c2cc(O)cc(O)c2C(=O)O1 (stereo unspecified)
inactive: [1] | [2]
active: [3] 15.8 µM

C=CCN1CCC2(C)c3cc(O)ccc3C[C@H]1[C@H]2C
active: [10] 7.94 µM and 631 nM | [13] 14.1 µM | [14] 17.8 µM and 15.8 µM
inactive: [5] > 46 µM | [6] | [7] | [8] | [9] | [11] | [12] | [15] | [16] | [17] | [18] | [19] | [20]
inactive and 31.6 µM (active): [4]

CNc1ccc2oc(C[C@H]3O[C@@]4(CC[C@H]3C)O[C@H](C(C)C(=O)c3ccc[nH]3)[C@H](C)C[C@H]4C)nc2c1C(=O)O (stereo partly specified)
active: [20] 0.658 µM

Source: PubChem BioAssay (NCATS)
